In the supplement of paper PMC12067093, “Discovery and optimisation of a covalent ligand for TRIM25 and its application to targeted protein ubiquitination” (Chemical Science, 2025):
The full data set covers some 21,000 targets. This sample favours those with the largest changes.

Compound: Cc1cc(ccc1-c1ccccc1)C(=O)N1CCCN(CC1)C(=O)CCl [compound 10]
Experiment: probe-labelled cysteine peptide fold change vs DMSO (competition) (log2 fold change); higher = less target engagement (more negative = stronger competition)
Settings: THP-1, incubation time: 4 h
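Also: competitive profiling in live THP-1 cells: cysteine peptides tagged with an iodoacetamide desthiobiotin (IA-DTB) probe, intensity after compound treatment relative to DMSO-treated cells.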

Target: STX12_Q86Y82_29_DFSSIIQTCSGNIQR (UniProt Q86Y82)
- probe-labelled cysteine peptide fold change (10 µM): 0.143
- probe-labelled cysteine peptide fold change (50 µM): 0.0626

Target: TMEM173_Q86WV6_12_PHSSLHPSIPCPR (UniProt Q86WV6)
- probe-labelled cysteine peptide fold change (10 µM): 0.0393
- probe-labelled cysteine peptide fold change (50 µM): -0.625

Target: SPECC1_Q5M775_578_ATEASAVEQTAESCEVQEMLK (UniProt Q5M775)
- probe-labelled cysteine peptide fold change (10 µM): -0.116
- probe-labelled cysteine peptide fold change (50 µM): -0.22

Target: TNS3_Q68CZ2_512_DRETDILDDEMPHHDLHSVDSLGTLSSSEGPQSAHLGPFTCHK (UniProt Q68CZ2)
- probe-labelled cysteine peptide fold change (10 µM): -0.555
- probe-labelled cysteine peptide fold change (50 µM): -1.66

Target: TANK_Q92844_318_TKPSNLVNTCIR (UniProt Q92844)
- probe-labelled cysteine peptide fold change (10 µM): -0.257
- probe-labelled cysteine peptide fold change (50 µM): -0.558

Target: SQOR_Q9Y6N5_201_CAGAPQK (UniProt Q9Y6N5)
- probe-labelled cysteine peptide fold change (10 µM): -0.191
- probe-labelled cysteine peptide fold change (50 µM): -0.122

Target: TAPBPL_Q9BX59_39_AVDVVLDCFLAK (UniProt Q9BX59)
UniProt Q9BX59, sequence (Q9BX59 whole entry, looked up): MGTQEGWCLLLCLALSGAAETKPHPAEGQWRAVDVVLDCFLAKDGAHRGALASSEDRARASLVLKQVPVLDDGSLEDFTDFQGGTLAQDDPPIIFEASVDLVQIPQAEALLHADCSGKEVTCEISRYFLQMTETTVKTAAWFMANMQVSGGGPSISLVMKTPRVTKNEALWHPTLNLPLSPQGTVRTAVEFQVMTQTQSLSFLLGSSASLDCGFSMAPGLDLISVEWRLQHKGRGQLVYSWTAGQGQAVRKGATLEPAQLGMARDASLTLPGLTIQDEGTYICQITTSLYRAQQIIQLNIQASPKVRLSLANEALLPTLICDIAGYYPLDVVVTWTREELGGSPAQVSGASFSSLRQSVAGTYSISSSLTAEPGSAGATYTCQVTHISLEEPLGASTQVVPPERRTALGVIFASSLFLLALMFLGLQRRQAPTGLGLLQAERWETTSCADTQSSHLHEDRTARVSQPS
- probe-labelled cysteine peptide fold change (10 µM): 0.062
- probe-labelled cysteine peptide fold change (50 µM): -0.104

Target: TCF20_Q9UGU0_1918_YHYPCAIDADCLLHEENFSVR (UniProt Q9UGU0)
- probe-labelled cysteine peptide fold change (10 µM): 0.317
- probe-labelled cysteine peptide fold change (50 µM): 0.504

Target: SNX6_Q9UNH7_347+348_DVLQAETSQQLCCQK (UniProt Q9UNH7)
- probe-labelled cysteine peptide fold change (10 µM): -0.288
- probe-labelled cysteine peptide fold change (50 µM): -0.619

Target: TIGAR_Q9NQ88_114_EECPVFTPPGGETLDQVK (UniProt Q9NQ88)
- probe-labelled cysteine peptide fold change (10 µM): -0.225
- probe-labelled cysteine peptide fold change (50 µM): -1.35

Target: STAM2_O75886_76_VPHVALQALTLLGACVANCGK (UniProt O75886)
- probe-labelled cysteine peptide fold change (10 µM): -0.0779
- probe-labelled cysteine peptide fold change (50 µM): 0.0749

Target: SRPRA_P08240_253_VWELGGCANK (UniProt P08240)
UniProt P08240, sequence (P08240 whole entry, looked up): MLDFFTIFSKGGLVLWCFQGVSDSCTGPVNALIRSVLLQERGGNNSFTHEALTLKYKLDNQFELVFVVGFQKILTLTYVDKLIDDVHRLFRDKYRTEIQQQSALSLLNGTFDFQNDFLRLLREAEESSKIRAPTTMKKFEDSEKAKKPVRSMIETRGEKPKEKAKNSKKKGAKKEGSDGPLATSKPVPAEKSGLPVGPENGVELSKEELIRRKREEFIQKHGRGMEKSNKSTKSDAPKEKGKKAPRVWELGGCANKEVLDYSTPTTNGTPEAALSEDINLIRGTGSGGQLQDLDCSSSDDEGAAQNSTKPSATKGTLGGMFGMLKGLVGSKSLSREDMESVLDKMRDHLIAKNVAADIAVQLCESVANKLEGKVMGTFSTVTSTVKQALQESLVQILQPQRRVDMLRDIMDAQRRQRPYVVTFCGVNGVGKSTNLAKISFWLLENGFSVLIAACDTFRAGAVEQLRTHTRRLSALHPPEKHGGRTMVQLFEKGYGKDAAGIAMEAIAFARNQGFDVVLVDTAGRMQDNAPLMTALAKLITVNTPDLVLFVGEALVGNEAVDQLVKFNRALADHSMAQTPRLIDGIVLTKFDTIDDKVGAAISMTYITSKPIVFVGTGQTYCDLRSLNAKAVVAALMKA
- probe-labelled cysteine peptide fold change (10 µM): -0.192
- probe-labelled cysteine peptide fold change (50 µM): -0.783

Target: TNPO1_Q92973_205_SHAVACVNQFIISR (UniProt Q92973)
- probe-labelled cysteine peptide fold change (10 µM): 0.172
- probe-labelled cysteine peptide fold change (50 µM): 0.0841

Target: TARS_P26639_467_RFQQDDAHIFCAMEQIEDEIK (UniProt P26639)
- probe-labelled cysteine peptide fold change (10 µM): 0.126
- probe-labelled cysteine peptide fold change (50 µM): 0.326

Target: TGM2_P21980_371_SEGTYCCGPVPVR (UniProt P21980)
- probe-labelled cysteine peptide fold change (10 µM): 0.00473
- probe-labelled cysteine peptide fold change (50 µM): -0.293

Target: TAF6_P49848_235_EITEACVGSCEAK (UniProt P49848)
UniProt P49848, sequence (P49848 whole entry, looked up): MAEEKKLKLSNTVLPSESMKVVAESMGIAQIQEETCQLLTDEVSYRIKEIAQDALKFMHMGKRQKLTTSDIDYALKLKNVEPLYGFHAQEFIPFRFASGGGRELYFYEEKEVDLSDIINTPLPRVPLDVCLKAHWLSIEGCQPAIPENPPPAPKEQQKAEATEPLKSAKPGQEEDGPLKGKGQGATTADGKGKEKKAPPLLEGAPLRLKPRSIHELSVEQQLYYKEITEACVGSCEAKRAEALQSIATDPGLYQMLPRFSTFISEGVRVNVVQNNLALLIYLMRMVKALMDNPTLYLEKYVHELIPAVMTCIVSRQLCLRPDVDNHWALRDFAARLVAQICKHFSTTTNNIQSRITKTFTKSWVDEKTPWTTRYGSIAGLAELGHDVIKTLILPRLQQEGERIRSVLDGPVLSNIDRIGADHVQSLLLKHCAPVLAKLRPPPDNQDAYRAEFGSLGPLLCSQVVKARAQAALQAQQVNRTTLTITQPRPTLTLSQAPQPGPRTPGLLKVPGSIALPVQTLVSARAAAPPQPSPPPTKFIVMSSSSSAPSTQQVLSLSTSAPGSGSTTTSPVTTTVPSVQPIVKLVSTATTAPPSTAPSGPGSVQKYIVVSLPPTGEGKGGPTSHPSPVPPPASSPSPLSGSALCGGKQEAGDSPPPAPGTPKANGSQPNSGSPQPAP
- probe-labelled cysteine peptide fold change (10 µM): -0.193
- probe-labelled cysteine peptide fold change (50 µM): -1.67

Target: SRP72_O76094_54_VVCLIQNGSFK (UniProt O76094)
UniProt O76094, sequence (O76094 whole entry, looked up): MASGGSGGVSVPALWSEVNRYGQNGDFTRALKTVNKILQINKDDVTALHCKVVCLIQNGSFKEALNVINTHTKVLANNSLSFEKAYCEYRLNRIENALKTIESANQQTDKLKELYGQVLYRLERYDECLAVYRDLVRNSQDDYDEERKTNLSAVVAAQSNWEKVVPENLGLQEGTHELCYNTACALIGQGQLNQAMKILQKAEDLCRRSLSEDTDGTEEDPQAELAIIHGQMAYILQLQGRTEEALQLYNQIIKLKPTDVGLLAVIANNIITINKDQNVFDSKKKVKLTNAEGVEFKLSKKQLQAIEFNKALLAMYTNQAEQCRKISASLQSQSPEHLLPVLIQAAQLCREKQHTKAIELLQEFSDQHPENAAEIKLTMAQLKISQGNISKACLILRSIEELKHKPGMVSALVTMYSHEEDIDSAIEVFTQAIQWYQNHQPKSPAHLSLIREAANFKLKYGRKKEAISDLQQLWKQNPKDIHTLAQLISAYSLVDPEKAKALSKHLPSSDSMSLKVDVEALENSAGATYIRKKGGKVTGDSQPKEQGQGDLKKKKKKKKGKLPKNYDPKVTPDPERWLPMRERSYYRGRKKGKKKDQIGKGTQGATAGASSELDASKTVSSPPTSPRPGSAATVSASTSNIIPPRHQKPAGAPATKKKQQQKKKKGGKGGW
- probe-labelled cysteine peptide fold change (10 µM): 0.0906
- probe-labelled cysteine peptide fold change (50 µM): -0.275

Target: TBC1D15_Q8TC07_184_YVVLCESPQDKR (UniProt Q8TC07)
UniProt Q8TC07, sequence (Q8TC07 whole entry, looked up): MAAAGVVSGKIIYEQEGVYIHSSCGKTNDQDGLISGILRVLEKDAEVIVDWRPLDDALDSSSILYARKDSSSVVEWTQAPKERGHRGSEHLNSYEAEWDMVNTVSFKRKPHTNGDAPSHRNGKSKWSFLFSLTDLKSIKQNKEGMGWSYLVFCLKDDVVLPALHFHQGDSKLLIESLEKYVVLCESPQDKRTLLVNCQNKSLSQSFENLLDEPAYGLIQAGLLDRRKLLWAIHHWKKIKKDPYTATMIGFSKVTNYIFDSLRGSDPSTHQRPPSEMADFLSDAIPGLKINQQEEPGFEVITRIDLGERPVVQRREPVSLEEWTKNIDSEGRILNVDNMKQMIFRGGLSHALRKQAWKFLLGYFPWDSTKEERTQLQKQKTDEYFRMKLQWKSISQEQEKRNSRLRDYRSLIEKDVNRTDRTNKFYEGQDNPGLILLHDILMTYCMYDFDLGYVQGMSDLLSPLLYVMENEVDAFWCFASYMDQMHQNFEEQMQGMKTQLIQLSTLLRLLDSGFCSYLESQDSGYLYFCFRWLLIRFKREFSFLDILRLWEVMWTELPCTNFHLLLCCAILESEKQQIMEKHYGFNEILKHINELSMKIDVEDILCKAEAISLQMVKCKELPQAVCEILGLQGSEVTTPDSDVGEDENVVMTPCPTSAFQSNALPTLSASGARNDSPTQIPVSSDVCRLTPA
- probe-labelled cysteine peptide fold change (10 µM): 0.0621
- probe-labelled cysteine peptide fold change (50 µM): -0.0543

Target: TCF20_Q9UGU0_1795_SEDCGGGPR (UniProt Q9UGU0)
- probe-labelled cysteine peptide fold change (10 µM): -0.142
- probe-labelled cysteine peptide fold change (50 µM): -0.0709

Target: TBCD_Q9BTW9_1055_TLDHVLTHGCFDIFTTEEDHPFAVK (UniProt Q9BTW9)
UniProt Q9BTW9, sequence (Q9BTW9 whole entry, looked up): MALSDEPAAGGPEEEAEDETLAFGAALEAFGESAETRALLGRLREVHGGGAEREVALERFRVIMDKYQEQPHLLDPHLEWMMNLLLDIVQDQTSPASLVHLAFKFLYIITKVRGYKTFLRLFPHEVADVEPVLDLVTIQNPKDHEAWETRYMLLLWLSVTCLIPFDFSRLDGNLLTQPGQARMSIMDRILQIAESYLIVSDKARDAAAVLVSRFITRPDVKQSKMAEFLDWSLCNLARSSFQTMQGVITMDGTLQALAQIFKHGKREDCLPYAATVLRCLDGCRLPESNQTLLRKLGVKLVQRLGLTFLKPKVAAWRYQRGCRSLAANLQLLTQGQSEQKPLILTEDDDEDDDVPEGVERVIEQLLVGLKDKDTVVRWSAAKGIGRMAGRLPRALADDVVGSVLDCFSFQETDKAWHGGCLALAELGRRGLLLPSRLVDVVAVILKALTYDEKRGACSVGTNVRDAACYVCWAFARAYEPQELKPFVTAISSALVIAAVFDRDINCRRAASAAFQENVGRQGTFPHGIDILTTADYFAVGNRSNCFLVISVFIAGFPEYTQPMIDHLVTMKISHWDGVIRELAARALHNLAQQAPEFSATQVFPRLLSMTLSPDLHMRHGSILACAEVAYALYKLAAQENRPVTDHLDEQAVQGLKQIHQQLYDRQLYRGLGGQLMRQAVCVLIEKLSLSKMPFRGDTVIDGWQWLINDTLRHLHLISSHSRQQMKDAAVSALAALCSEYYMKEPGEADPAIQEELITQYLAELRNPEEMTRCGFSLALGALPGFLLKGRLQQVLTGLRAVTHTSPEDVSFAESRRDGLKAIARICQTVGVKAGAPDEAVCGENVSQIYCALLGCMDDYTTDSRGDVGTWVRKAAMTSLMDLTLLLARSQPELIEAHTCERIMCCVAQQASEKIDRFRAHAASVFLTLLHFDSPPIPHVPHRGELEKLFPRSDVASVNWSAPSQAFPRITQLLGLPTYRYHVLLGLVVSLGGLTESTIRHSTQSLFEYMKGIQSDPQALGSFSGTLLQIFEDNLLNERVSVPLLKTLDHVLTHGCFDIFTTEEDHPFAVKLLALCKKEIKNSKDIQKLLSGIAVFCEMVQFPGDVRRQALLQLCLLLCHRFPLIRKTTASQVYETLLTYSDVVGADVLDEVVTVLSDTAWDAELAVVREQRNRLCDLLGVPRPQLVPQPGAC
- probe-labelled cysteine peptide fold change (10 µM): -0.188
- probe-labelled cysteine peptide fold change (50 µM): -0.0289

Target: SRPK2_P78362_320_IIEENITSAAPSNDQDGEYCPEVK (UniProt P78362)
- probe-labelled cysteine peptide fold change (10 µM): -0.0943
- probe-labelled cysteine peptide fold change (50 µM): 0.0113

Target: TOR2A_Q5JU69_54_CTLGAFCECDFRPDLPGLECDLAQHLAGQHLAK (UniProt Q5JU69)
- probe-labelled cysteine peptide fold change (10 µM): -0.184
- probe-labelled cysteine peptide fold change (50 µM): 0.309

Target: ST14_Q9Y5Y6_268_SFDLASCDER (UniProt Q9Y5Y6)
- probe-labelled cysteine peptide fold change (10 µM): -0.0626
- probe-labelled cysteine peptide fold change (50 µM): -1.09

Target: TMEM209_Q96SK2_495_TFTSQHFVQTPNKPDVTNENVFCIYQSAINPPHYELIYQR (UniProt Q96SK2)
- probe-labelled cysteine peptide fold change (10 µM): 0.145
- probe-labelled cysteine peptide fold change (50 µM): 0.0358

Target: THADA_Q6YHU6_1605_ENHPECFCK (UniProt Q6YHU6)
- probe-labelled cysteine peptide fold change (10 µM): -0.00737
- probe-labelled cysteine peptide fold change (50 µM): 0.033

Target: TARS_P26639_261_CGPLIDLCR (UniProt P26639)
- probe-labelled cysteine peptide fold change (10 µM): 0.0971
- probe-labelled cysteine peptide fold change (50 µM): 0.248

Target: TOP2A_P11388_170_LCNIFSTK (UniProt P11388)
- probe-labelled cysteine peptide fold change (10 µM): -0.173
- probe-labelled cysteine peptide fold change (50 µM): -0.0147

Target: STXBP3_O00186_114_AAYIYFTDFCPDNLFNK (UniProt O00186)
- probe-labelled cysteine peptide fold change (10 µM): 0.0291
- probe-labelled cysteine peptide fold change (50 µM): 0.184

Target: SON_P18583_92_CVSVQTDPTDEIPTKK (UniProt P18583)
- probe-labelled cysteine peptide fold change (10 µM): -0.351
- probe-labelled cysteine peptide fold change (50 µM): -1.24

Target: SPAG9_O60271_1210_VTPGTFIPYCSMAHAQLCFHGHR (UniProt O60271)
- probe-labelled cysteine peptide fold change (10 µM): 0.231
- probe-labelled cysteine peptide fold change (50 µM): 1.04

Target: TBL3_Q12788_526_GLWCVQFSPMDQVLATASADGTIK (UniProt Q12788)
- probe-labelled cysteine peptide fold change (10 µM): 0.119
- probe-labelled cysteine peptide fold change (50 µM): 0.0335

Target: TARS2_Q9BW92_322_IGKEQELFFFHELSPGSCFFLPR (UniProt Q9BW92)
UniProt Q9BW92, sequence (Q9BW92 whole entry, looked up): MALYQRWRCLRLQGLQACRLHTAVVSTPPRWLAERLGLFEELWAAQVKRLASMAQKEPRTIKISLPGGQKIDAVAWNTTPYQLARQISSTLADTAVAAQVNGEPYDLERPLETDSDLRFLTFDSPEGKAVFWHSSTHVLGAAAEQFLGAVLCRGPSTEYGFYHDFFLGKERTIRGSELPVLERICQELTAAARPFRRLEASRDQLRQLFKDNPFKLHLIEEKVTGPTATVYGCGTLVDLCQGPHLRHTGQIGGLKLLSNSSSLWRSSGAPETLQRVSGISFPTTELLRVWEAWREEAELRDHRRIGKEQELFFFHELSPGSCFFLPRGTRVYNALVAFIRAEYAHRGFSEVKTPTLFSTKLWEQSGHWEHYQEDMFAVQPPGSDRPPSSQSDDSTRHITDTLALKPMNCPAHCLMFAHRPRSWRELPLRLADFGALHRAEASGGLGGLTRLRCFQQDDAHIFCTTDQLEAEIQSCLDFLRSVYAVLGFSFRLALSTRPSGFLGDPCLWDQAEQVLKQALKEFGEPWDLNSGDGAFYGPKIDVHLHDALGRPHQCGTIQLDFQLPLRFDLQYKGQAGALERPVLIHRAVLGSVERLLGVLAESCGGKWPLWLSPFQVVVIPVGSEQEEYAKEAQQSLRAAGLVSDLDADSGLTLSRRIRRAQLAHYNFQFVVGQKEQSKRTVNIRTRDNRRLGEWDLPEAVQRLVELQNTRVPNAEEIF
- probe-labelled cysteine peptide fold change (10 µM): -0.0453
- probe-labelled cysteine peptide fold change (50 µM): -0.425

Target: TBC1D4_O60343_74_SQKPEAGGCGAPAAR (UniProt O60343)
- probe-labelled cysteine peptide fold change (10 µM): -0.579
- probe-labelled cysteine peptide fold change (50 µM): -1.59

Target: TNFAIP2_Q03169_429_ANVIANINNCLSFR (UniProt Q03169)
- probe-labelled cysteine peptide fold change (10 µM): -0.0434
- probe-labelled cysteine peptide fold change (50 µM): 0.184

Target: TMA16_Q96EY4_162_KICANDAIPK (UniProt Q96EY4)
- probe-labelled cysteine peptide fold change (10 µM): -0.041
- probe-labelled cysteine peptide fold change (50 µM): -0.333

Target: SORD_Q00796_301_YCNTWPVAISMLASK (UniProt Q00796)
- probe-labelled cysteine peptide fold change (10 µM): 0.251
- probe-labelled cysteine peptide fold change (50 µM): 0.115

Target: TNPO1_Q92973_862_DDLRDMFCK (UniProt Q92973)
- probe-labelled cysteine peptide fold change (10 µM): -0.311
- probe-labelled cysteine peptide fold change (50 µM): -0.192
